# Reference: PubChem BioAssay
# Activity calls are given as the source filed them.
# How the values were obtained:
# [1] = binders of probe aFSTL3 on microarray, primary screen, stem cell growth factor project, biochemical, small-molecule microarray, fluorescence 635/667 (AID 1064); settings: higher = more signal;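 note: measures binding of the biotinylated anti-FSTL3 antibody to printed compounds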
# [2] = binders from COS7 lysate, DM2A8 probe, primary screen, torsin A project, cell lysate, small-molecule microarray, fluorescence 635/667 (AID 1065); settings: higher = more signal, COS7 lysate expressing mutant human TOR1A
# [3] = binders of probe aFGF2 on microarray, primary screen, stem cell growth factor project, biochemical, small-molecule microarray, fluorescence 635/667 (AID 1067); settings: higher = more signal;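 note: measures binding of biotinylated aFGF2 protein to printed compounds on slides; z-score merges feature fluorescence and signal-to-noise across triplicate slides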
# [4] = binders of probe aFGF10 on microarray, primary screen, stem cell growth factor project, biochemical, small-molecule microarray, fluorescence 635/667 (AID 1071); settings: higher = more signal;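 note: score merges 667 nm spot intensity and signal to noise from triplicate slides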
# [5] = molecular target: Neurogenic locus notch homolog protein 2 (Homo sapiens) (UniProt Q04721); test: Notch2 binders on small-molecule microarrays, primary screen, biochemical, small-molecule microarray, 635 nm fluorescence, stem cell growth factors (AID 1073); settings: Notch2 binding, higher = more signal
# Chain of Neurogenic locus notch homolog protein 2 (Homo sapiens) (Q04721 whole entry, looked up, canonical isoform): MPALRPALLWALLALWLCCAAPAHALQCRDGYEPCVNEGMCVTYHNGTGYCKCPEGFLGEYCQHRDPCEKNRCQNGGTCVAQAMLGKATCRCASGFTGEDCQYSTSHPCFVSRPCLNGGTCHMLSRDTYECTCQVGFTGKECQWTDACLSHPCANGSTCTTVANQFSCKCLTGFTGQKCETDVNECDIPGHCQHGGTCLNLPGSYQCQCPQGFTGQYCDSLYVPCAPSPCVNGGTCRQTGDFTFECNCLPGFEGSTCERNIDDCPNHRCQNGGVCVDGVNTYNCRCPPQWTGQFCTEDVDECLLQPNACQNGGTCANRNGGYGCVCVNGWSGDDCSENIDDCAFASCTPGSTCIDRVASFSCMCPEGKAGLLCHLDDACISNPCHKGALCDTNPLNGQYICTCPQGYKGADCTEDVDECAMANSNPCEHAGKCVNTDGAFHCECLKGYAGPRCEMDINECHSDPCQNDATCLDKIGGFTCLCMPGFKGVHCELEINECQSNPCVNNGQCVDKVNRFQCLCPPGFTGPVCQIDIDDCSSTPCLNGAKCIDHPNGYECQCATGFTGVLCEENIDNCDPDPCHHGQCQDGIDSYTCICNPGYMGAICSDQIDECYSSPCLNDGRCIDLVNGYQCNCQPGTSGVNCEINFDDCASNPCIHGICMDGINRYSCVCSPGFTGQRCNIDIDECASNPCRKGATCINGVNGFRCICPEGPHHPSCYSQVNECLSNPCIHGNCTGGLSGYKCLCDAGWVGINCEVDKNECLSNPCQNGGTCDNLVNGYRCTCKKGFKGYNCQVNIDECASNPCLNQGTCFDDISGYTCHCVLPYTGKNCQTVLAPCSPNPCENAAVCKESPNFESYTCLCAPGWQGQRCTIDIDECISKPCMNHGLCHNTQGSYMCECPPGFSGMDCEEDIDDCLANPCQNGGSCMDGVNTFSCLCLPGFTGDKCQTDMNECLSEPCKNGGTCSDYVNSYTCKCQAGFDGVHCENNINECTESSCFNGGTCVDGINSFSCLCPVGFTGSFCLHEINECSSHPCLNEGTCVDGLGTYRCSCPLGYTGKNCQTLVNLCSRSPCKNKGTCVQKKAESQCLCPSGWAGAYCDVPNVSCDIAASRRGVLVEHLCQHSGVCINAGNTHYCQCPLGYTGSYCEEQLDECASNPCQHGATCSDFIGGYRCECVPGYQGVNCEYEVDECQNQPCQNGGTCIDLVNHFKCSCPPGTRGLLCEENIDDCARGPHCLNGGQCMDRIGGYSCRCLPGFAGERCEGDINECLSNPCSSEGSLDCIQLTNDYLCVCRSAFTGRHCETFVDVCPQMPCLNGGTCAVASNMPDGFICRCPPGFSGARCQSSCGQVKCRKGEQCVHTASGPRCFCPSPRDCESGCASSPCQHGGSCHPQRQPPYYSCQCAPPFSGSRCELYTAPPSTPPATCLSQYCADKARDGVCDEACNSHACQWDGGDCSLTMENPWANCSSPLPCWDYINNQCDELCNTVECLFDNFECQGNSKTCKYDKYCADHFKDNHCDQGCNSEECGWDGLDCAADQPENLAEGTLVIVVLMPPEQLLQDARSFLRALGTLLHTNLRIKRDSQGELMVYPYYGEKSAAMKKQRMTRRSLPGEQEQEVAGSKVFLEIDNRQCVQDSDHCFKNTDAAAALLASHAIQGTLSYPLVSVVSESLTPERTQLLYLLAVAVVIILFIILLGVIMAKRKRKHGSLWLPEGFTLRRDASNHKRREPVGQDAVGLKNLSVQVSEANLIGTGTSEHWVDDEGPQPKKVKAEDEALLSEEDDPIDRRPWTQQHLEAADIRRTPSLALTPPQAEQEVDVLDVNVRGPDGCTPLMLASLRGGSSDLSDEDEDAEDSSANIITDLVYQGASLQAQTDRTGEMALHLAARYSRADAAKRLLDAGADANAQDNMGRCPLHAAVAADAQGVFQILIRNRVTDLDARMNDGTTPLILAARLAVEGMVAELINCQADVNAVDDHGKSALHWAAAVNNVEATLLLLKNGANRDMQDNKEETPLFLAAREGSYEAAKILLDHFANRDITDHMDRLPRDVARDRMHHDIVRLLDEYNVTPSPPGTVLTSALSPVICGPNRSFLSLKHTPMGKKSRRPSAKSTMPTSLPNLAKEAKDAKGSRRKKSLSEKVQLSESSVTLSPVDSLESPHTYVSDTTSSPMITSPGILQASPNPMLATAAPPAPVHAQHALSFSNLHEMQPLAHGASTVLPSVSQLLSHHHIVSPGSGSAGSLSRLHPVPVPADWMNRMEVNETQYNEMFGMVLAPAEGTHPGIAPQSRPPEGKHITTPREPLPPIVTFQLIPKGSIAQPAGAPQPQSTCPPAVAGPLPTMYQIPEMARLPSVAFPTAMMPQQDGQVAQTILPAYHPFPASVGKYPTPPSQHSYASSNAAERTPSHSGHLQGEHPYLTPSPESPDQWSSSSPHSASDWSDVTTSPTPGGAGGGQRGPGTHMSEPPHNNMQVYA
# [6] = molecular target: Pro-neuregulin-1, membrane-bound isoform (Homo sapiens) (UniProt Q02297); test: NRG1 binders on small-molecule microarrays, primary screen, psychiatric disease protein project, biochemical, small-molecule microarray, fluorescence 635/667 (AID 1075); settings: NRG1 binding, 635 nm fluorescence, higher = more signal;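 note: score combines 667 nm spot fluorescence with signal to noise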
# Chain of Pro-neuregulin-1, membrane-bound isoform (Homo sapiens) (Q02297 whole entry, looked up, the tested form may be a part, canonical isoform): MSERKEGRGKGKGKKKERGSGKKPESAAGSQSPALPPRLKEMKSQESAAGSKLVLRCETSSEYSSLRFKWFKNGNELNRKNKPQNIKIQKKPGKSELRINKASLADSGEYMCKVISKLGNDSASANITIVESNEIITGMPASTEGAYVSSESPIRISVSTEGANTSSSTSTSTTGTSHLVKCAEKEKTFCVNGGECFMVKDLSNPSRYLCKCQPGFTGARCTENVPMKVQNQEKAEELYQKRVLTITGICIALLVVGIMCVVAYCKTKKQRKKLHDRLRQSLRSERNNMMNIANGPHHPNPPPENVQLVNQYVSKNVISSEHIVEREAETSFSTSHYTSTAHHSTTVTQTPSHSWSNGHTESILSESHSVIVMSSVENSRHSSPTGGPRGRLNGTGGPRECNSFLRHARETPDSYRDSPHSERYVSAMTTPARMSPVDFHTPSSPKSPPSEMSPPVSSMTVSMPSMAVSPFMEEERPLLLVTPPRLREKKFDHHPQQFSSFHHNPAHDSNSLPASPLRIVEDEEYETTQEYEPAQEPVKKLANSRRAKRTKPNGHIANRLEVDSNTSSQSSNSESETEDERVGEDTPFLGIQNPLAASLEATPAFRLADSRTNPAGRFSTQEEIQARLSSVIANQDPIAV
# [7] = tested on: Neuregulin-1 EGF-like domain; test: binders of neuregulin-1 EGF-like domain, primary screen, biochemical, small-molecule microarray, 635 nm fluorescence (AID 1081); settings: small-molecule microarray binding, higher = more signal;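 note: binding of the protein to compounds printed on small-molecule microarray slides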
# [8] = FRG1 promoter luciferase signal modulators, primary screen, FRG1 inhibition for FSHD, cell-based, C2C12 myotubes, firefly/Renilla luciferase, luminescence (AID 1084); settings: higher = more signal, called active from +8 up or from −8 down
# [9] = binders of probe aFST on microarray, primary screen, stem cell growth factor project, biochemical, small-molecule microarray, fluorescence 635/667 (AID 1086); settings: higher = more signal;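 note: score merges 667 nm fluorescence with signal-to-noise of each printed compound spot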
# [10] = binders of probe aHhip on microarray, primary screen, stem cell growth factor project, biochemical, small-molecule microarray, fluorescence 635/667 (AID 1087); settings: higher = more signal;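 note: score merges spot fluorescence at 667nm with spot signal to noise ratio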
SMILES,composite z-score [1],composite z-score [2],composite z-score [3],composite z-score [4],composite z-score [5],composite z-score [6],composite z-score [7],z-score [8],composite z-score [9],composite z-score [10]
CCOC(=O)C1=C[C@@H](c2ccccc2)N(S(=O)(=O)c2ccc(C)cc2)[C@H]1c1ccccc1Cl,-0.508,0.544,0.168,1.1,1.5,0.264,0.857,-3.26 (inactive),0.945,-0.16
[N-]=[N+]=NCc1ccccc1C[C@@]1(C(=O)N2CCCCC2)N=C(c2ccc(OCCCO)cc2)O[C@@H]1c1ccccc1,0.0156,0.317,-0.0958,0.108,1.09,1.15,0.825,-3.91 (inactive),0.301,-0.0457
CC(C)[Si](C#C[Si](C(C)C)(C(C)C)C(C)C)(O[C@H](C)c1cn([C@H](CO)Cc2ccccc2)nn1)C(C)C,-0.311,0.585,-0.116,0.215,0.203,0.183,0.432,-1.06 (inactive),0.513,-0.111
COC(=O)[C@@]1(Cc2ccc(OC)cc2)[C@H]2c3cc(C(=O)N4CCCC4)n(Cc4cccc5ccccc45)c3C[C@H]2CN1C(=O)c1ccccc1,0.176,-0.214,0.401,0.672,1.8,1.42,0.831,-0.404 (inactive),0.849,-0.115
NC(=O)NCC#Cc1ccc2c(c1)[C@]1(C(=O)N2)[C@H](C(=O)O)[C@H]2C(=O)O[C@H](c3ccccc3)[C@H](c3ccccc3)N2[C@@H]1c1ccc(OCCO)cc1,0.131,0.35,-0.139,0.0382,0.247,0.881,0.851,-0.359 (inactive),0.718,-0.0994
CCCCCCc1nc(C2CC2)cc2c1[Si](C(C)C)(C(C)C)OC2,0.355,-0.376,-0.14,-0.715,-1.13,-0.526,-1.17,1.19 (inactive),-0.319,-0.137
COCCCNC(=O)[C@@]1(Cc2ccccc2N=[N+]=[N-])COC(c2ccc(OCCCO)cc2)=N1,0.846,0.0792,0.146,0.805,1,1.54,1.27,0.554 (inactive),0.734,-0.274
O=C1NC(=O)C2C1C=CC(C(O)CCc1ccccc1)N2Nc1ccc(Cl)cc1Cl (stereo not given),1.18,1.42,0.153,0.229,1.39,1.34,1.1,1.19 (inactive),1.55,0.011
CCOC(=O)C1CCCCN1 (stereo not given),0.267,0.0953,0.119,0.989,0.931,0.153,0.765,-0.102 (inactive),0.74,1.96
C=CCN1C(=O)[C@@]2(O[C@@H](CCn3cc([C@H](O)c4ccccc4)nn3)[C@H]([Si](C)(C)c3ccc(OC)cc3)[C@H]2C)c2cc(N3CCC3=O)ccc21,0.211,0.175,-0.0894,0.383,-0.496,0.997,1.25,-1.88 (inactive),-0.259,-0.13
COC(=O)C(CC#Cc1ccc2c(c1)[C@]1(C(=O)N2)[C@H](C(=O)N2CCN(c3ncccn3)CC2)[C@H]2C(=O)O[C@H](c3ccccc3)[C@H](c3ccccc3)N2[C@@H]1c1ccc(OCCO)cc1)C(=O)OC,-0.448,1.21,-0.0768,0.554,1.16,1.67,1.26,1.97 (inactive),0.38,-0.0296
COCCOC(=O)N1C(=O)[C@@]2(c3cc(C#Cc4ccc(OC)cc4)ccc31)[C@H](C(=O)Nc1nc3ccccc3s1)[C@H]1C(=O)O[C@H](c3ccccc3)[C@H](c3ccccc3)N1[C@@H]2c1ccc(O)cc1,0.0683,-0.164,0.0289,0.445,1.06,1.19,1.22,2.65 (inactive),0.286,0.282
O=C1C[C@@](C(=O)NCCN2CCOCC2)(c2ccc([N+](=O)[O-])cc2)[C@@H](c2ccc(CO)cc2I)N1C1CCCCC1,-0.218,-0.0103,-0.0736,0.262,0.64,0.148,1.43,1.21 (inactive),-0.0352,-0.0717
C=CC[C@]1(C(=O)NCCN2CCOCC2)N=C(c2ccc(OCCCO)cc2)O[C@H]1c1ccccc1CN=[N+]=[N-],0.442,1.46,-0.0078,0.333,0.837,0.849,1.23,1.81 (inactive),0.171,0.0338
CN1C(=O)C2C=CC(C(O)c3cccc(O)c3)N(Nc3ccccc3)C2C1=O (stereo not given),-0.0512,-0.201,0.0121,0.518,0.768,1.9,1.25,0.737 (inactive),0.495,0.0808
COc1cc(OC)c(C(O)C2C=CC3C(=O)N(C)C(=O)C3N2NC(=O)OC(C)(C)C)cc1Br (stereo not given),0.411,-0.381,0.232,0.843,1.76,1.85,1.37,-0.612 (inactive),1.84,0.0522
C=CC1c2cc(O)c(OC)cc2CCN1Cc1cc2c(cc1Br)OCO2 (stereo not given),1.54,1.07,-0.101,-0.15,-0.322,1.19,1.22,-0.454 (inactive),0.221,-0.132
CC(C)[Si](C#CCCCC#N)(O[C@H](c1ccccc1)c1cn([C@H](CO)Cc2ccccc2)nn1)C(C)C,-0.436,1.22,-0.168,0.202,0.873,1.44,1.21,-0.325 (inactive),-0.337,0.0373
CC(C)C(=C=CC[C@H](O)c1cccc(OCCO)c1)C[C@H](O)c1cc(Cl)cc(Cl)c1O,-0.205,-0.178,-0.116,0.792,-0.022,0.462,0.827,0.209 (inactive),0.53,0.0722
CCOC(=O)[C@H]1[C@@H]2C(=O)N3CCC[C@H]3[C@H](O[Si](C(C)C)(C(C)C)C(C)C)[C@H]2C=C2CCN(S(=O)(=O)c3ccc(C)cc3)C[C@H]21,-0.646,0.336,-0.118,0.248,0.966,0.319,1.08,-0.647 (inactive),0.125,-0.164
Cc1cc(C)c(C(O)C2C=CC3C(=O)NC(=O)C3N2Nc2ccc(Cl)cc2Cl)c(C)c1 (stereo not given),0.246,-0.33,0.059,0.495,1.49,1.65,1.01,2.81 (inactive),1.64,-0.0618
CC[C@H]1C2=C3C(CC[C@H]4C(OCc5ccc(F)cc5C(F)(F)F)OC[C@](C)([C@@H]34)N(C(=O)OC(C)(C)C)C2)C(COC)C1COC (stereo not given in full),-0.117,-0.281,0.0253,0.0921,0.84,0.336,-0.0151,1.18 (inactive),0.857,-0.329
[N-]=[N+]=Nc1ccccc1C[C@]1(C(=O)N2CCOCC2)N=C(c2ccc(OCCCO)cc2)O[C@H]1c1ccccc1,0.747,1.49,0.17,0.983,1.48,1.13,1.23,-1.62 (inactive),1.29,0.348
O=C1O[C@H](c2ccccc2)[C@H](c2ccccc2)N2[C@H]1[C@@H](C(=O)O)[C@]1(C(=O)Nc3ccc(C#CC4=CCCCC4)cc31)[C@H]2c1ccc(O)cc1,-0.261,-0.208,-0.0899,0.728,0.769,0.92,1.13,-0.179 (inactive),0.189,-0.121
CO[C@H]1O[C@H](CO)[C@@H](OC(=O)Nc2ccccc2-c2ccccc2)[C@H](OC(=O)Nc2ccc3c(c2)OCO3)[C@H]1OC(=O)Nc1ccc2c(c1)OCO2,-0.0811,0.866,0.0555,0.937,1.47,1.72,1.35,4.93 (inactive),0.601,-0.0618
CN(C)CCCNC(=O)[C@@]1(C)c2ccccc2C(=O)N(Cc2ccccc2)[C@H]1c1ccc(CO)cc1,1.2,-0.333,-0.116,-0.305,-0.675,1.62,0.562,-0.839 (inactive),-0.0584,-0.0074
COc1cc2c(cc1OC)CN(C(=O)[C@@H]1[C@H]3C(=O)O[C@H](c4ccccc4)[C@H](c4ccccc4)N3[C@H](c3ccc(OCCO)cc3)[C@@]13C(=O)Nc1ccccc13)CC2,-0.164,0.562,0.0373,1.01,1.16,1.42,1.23,2.03 (inactive),0.29,0.0139
CCOC(=O)C[C@H]1[C@H](OC(=O)c2ccc(C(=O)c3ccccc3)cc2)[C@@H](NC(=O)Cc2ccc(OC)cc2)c2cc(OCCCO)ccc2N1C(=O)c1ccccc1,-0.045,0.135,-0.107,0.172,0.227,-0.104,0.676,-0.587 (inactive),0.518,-0.0994
CC1CC/C=C\[C@H]2OC34C=CCN(C(C)C)C(=O)[C@H]3N(CCCCCCO)C(=O)[C@@H]4C2C(=O)O1 (stereo not given in full),0.315,-0.671,-0.143,-0.178,-0.357,1.06,0.147,0.286 (inactive),-0.856,-0.304
CCCC[C@@H](O)C1=C(COc2ccccc2)C[C@H]2C(=O)N(C)C(=O)[C@H]2[C@H]1CO,-0.417,-0.33,-0.128,-0.167,-0.23,-0.665,-0.609,-1.64 (inactive),-0.346,-0.261
